Compound activity: PubChem, Center for Chemical Genomics, University of Michigan
This excerpt belongs to a sample that is enriched for hits.
Dicer processing: inhibitors of human Dicer processing of pre-microRNA. z-score at 25 µM. 47,000 tested, 6% active. AID 1347074. Q9UPY3. cat-ELCCA pre-miR-21 Dicer processing, chemiluminescence; stronger effect = higher value; in the data active = z-score above about 3, passing the limit was not always enough;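 also: higher signal means more uncleaved substrate so more Dicer inhibition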
Target sequence (Q9UPY3 whole entry, looked up): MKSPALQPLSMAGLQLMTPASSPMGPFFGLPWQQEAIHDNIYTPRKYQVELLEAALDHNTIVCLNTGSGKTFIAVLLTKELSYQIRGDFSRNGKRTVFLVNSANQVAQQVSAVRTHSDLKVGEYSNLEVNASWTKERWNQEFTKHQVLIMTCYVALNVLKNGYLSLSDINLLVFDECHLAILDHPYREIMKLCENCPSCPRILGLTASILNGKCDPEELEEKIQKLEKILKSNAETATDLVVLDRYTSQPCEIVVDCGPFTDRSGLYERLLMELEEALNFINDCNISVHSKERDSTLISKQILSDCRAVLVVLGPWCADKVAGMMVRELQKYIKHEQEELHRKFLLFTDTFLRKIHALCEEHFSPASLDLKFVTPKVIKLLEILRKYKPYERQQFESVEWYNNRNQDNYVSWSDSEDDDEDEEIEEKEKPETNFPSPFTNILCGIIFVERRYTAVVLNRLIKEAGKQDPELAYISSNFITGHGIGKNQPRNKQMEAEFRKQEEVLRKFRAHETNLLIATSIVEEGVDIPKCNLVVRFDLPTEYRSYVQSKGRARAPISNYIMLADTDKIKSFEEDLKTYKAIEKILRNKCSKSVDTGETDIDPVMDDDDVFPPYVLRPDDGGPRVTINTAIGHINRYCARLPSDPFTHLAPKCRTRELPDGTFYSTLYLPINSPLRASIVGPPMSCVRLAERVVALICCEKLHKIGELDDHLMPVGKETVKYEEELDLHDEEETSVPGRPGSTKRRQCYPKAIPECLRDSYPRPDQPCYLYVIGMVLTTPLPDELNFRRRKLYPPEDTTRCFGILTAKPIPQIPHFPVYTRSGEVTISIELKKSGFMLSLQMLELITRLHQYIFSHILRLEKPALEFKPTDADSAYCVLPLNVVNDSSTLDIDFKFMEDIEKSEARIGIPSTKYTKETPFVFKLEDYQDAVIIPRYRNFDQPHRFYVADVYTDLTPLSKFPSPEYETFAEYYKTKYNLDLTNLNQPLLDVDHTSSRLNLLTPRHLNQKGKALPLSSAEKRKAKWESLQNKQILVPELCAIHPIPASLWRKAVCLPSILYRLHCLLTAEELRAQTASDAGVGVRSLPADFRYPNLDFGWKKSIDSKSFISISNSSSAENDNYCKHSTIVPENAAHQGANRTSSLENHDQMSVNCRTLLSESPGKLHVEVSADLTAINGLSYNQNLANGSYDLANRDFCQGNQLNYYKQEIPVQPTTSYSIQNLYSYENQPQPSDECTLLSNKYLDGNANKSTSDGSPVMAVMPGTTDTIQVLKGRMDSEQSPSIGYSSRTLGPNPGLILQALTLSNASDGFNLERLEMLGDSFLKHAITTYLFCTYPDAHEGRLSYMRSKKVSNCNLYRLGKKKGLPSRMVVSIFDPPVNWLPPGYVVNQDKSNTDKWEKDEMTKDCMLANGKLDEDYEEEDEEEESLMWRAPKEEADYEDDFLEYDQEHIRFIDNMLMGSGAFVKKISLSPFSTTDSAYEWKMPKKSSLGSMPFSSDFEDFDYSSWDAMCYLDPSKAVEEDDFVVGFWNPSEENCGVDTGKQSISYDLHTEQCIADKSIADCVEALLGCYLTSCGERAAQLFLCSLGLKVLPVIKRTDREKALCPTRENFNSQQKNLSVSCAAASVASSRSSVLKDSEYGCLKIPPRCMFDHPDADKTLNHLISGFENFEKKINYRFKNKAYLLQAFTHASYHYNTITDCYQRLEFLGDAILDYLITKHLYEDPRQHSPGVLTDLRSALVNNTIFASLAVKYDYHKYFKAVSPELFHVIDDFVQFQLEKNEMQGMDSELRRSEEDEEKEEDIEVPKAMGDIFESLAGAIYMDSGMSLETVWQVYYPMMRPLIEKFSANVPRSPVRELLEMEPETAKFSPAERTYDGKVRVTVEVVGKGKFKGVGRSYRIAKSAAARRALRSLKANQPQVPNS
Large screens that a line does not name were inactive.

FC(F)(F)c1cc(NC(=S)N2CCCCC2CCN2CCOCC2)cc(C(F)(F)F)c1 (configuration not stated)	none
Cc1c(C(=O)Nc2ccccc2)cc(C(C)(C)C)n1-c1ccccc1	none
O=C(O)c1cc(NC(=O)C2CCN(c3nccc(C(F)(F)F)n3)CC2)ccc1N1CCOCC1	none
CSC1=N/C(=C/c2ccco2)C(=O)N1	none
COC(=O)CSCC1=CS(=O)(=O)c2ccc(Cl)cc21	none
C=CCNc1nc(-c2ccccc2)cs1	none
O=C1c2cccc3cccc(c23)C(=O)N1CCCc1nnc(S)n1-c1ccccc1	none
c1ccc2c(c1)nc1n2CN(Cc2ccc3c(c2)OCO3)CN1	Dicer processing 3.5
CN1CCN(CCCNC(=O)c2sc3ccccc3c2Cl)CC1	none
CSc1nc(-c2ccccc2)nc(Sc2cccc(C(F)(F)F)c2)c1C#N	Dicer processing 26
CC12CN3CC(C)(CN(C1)C3c1cc(Br)ccc1O)C2 (configuration not stated)	none
O=C1c2ccccc2C(=O)N1c1ccc([N+](=O)[O-])cc1	none
CCCc1cc(=O)[nH]c(SCc2ccc(Cl)cc2Cl)n1	none
Cc1ccc2nc(-c3cc(N)ccc3Cl)oc2c1	Dicer processing 4.01
CCOc1ccc(C(=O)CC2(O)C(=O)N(CCc3ccccc3)c3ccc(Br)cc32)cc1 (configuration not stated)	none
COCCCN=C1NC(=O)C(CC(=O)Nc2ccccc2Cl)S1 (configuration not stated)	Dicer processing 3.12
CCOC(=O)NC(=S)Nc1ccc(N2CC(C)OC(C)C2)cc1 (configuration not stated)	none
NC(N)=NC(N)=Nc1ccc(F)cc1F	none
COc1ccc(C2CC(=O)C3=C(C2)NC(C)=C(C(=O)OC2CCCC2)C3c2ccncc2)cc1 (configuration not stated)	none
O=[N+]([O-])c1ccc(N/N=C/c2ccccc2OC(F)(F)F)nc1	none
COCCOC(=O)C1=C(C)Nc2nc3ccccc3n2C1c1cccc(C)c1 (configuration not stated)	none
COC(=O)c1cn(C(=O)c2ccco2)c2ccccc12	none
OC(CN1CCCC1)Cn1c2ccc(Cl)cc2c2cc(Cl)ccc21 (configuration not stated)	none
NC(=O)C1CCN(C(=O)/C=C/C(=O)O)CC1	none
Clc1cccc(-c2nc(-c3ccccc3)ncc2-c2nnnn2-c2ccccc2)c1	none
CN(C(=O)CCCN1C(=O)c2cccc3cccc(c23)C1=O)c1ccccc1	none
Cc1cc(C)c(N2CC(=O)NCC2=O)c(C)c1	none
Nc1ccc2nc(-c3ccc(-c4nc5ccc(N)cc5[nH]4)cc3)[nH]c2c1	none
CC(C)(CC(=O)O)CC(=O)Nc1ccc2c(c1)OCCCO2	none
C=CCOC(=O)C1=C(C)NC2=C(C(=O)CC(C)(C)C2)C1c1ccc(OC(C)=O)cc1 (configuration not stated)	none
CCOC(=O)c1sc(NC(=O)c2ccco2)nc1C	none
c1ccc(-c2ccc(-c3nc(-c4ccc5c(c4)OCCCO5)cs3)s2)nc1	none
CC(=O)OC1CCC2=C3CCC4(C)CCCC4C3CC(OC(C)=O)C2(C)C1 (configuration not stated)	none
COc1cc(Cl)c(C(F)(F)F)cc1NC(C)=O	none
O=c1ccc(-c2ccc(Br)s2)n[nH]1	none
Cc1csc2ncnc(N3CCN(C(=S)NCC4CC4)CC3)c12	none
CCCCc1nc2ccccc2n1CC(=O)O	none
CCCc1nn(-c2ccc(Cl)cc2)cc1C(=O)Nc1ccc(Cl)cc1	none
Cc1cc(S(=O)(=O)Oc2c(Cl)cccc2Cl)cc(C)c1F	none
O=C1CC(Nc2ccc(Oc3ccccc3)cc2)C(=O)N1c1ccc(F)cc1 (configuration not stated)	none
O=C1CC(c2ccc(Cl)cc2)CC2=C1C(c1ccc3c(c1)OCO3)Nc1ccccc1N2 (configuration not stated)	none
Cc1nn(-c2ccccc2)c(NC(=O)C(Cl)Cl)c1Br	none
CC1=C(C)CC2C(=O)N(c3ccc(N4CCCCC4)cc3)C(=O)C2C1 (configuration not stated)	none
CN(C)c1ccc(NS(=O)(=O)c2ccc(-c3csnn3)cc2)cc1	Dicer processing 6.99
O=C(Cn1c(=O)sc2ccccc21)Nc1nnc(SCC(=O)N2CCOCC2)s1	none
Cc1c(/C=N/NC(=O)NCc2ccccc2)sc2ccccc12	Dicer processing 5.43
CCOc1ccc(C2C(C(=O)OCCOC)=C(C)NC3=C2C(=O)CCC3)cc1OC (configuration not stated)	none
COCCCN1CN=C(SCc2ccc(Cl)cc2)NC1	none
CC1CN=C(SCc2ccccc2)N1 (configuration not stated)	none
O=C(Nc1ccc2ccccc2n1)C1CCCCC1	Dicer processing 5.11
COc1ccc(-c2nnc(-c3sc4ccccc4c3Cl)o2)cc1	none
COCCOC(=O)C1=C(C)NC2=C(C(=O)CC(C)(C)C2)C1c1ccc(OC)c(OC)c1 (configuration not stated)	Dicer processing 3.7
COc1ccc(C2OC(=O)C(=O)/C2=C(\O)c2ccc(Cl)cc2)cc1 (configuration not stated)	none
CCN(CC)c1ccc(Nc2nc(-c3c(C)nc4ncccn34)cs2)cc1	Dicer processing 4.07
